Compound activity (PubChem BioAssay)
aSyn UTR inh: MLPCN primary screen, SNCA 5' untranslated region | alpha-synuclein 5'UTR reporter, inhibitor activity | inhibition, % (tested at 7.5 µM) | actives 0.82% (n = 300,000); in the data active means inhibition above about 60%; inconclusive means no clear call, values can overlap the other calls;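 further: H4 neuroglioblastoma cells stably carrying SNCA 5'UTR luciferase fusion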
TRPM1 prom inh: inhibitors of MITF-driven TRPM1 promoter in melanoma cells; actives 0.83% (n = 330,000); SK-MEL-5 TRPM1 promoter luciferase, 24 h; inhibition, % at 12.5 µM;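 active means mean inhibition across replicates of 60% or more, whatever share of single replicates reaches that level; inconclusive means some that reach 60%, reason not given; inactive means mean inhibition across replicates below 60%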
LMP1 NFkB inh: reduces LMP1-driven NF-kappaB luciferase signal; LMP1-induced NF-kappaB luciferase reporter cells, luminescence; inhibition, % at 12.5 µM; actives 0.69% (n = 350,000); in the data active means inhibition above about 41%; inconclusive means no clear call, values can overlap the other calls
PAX8 reporter: PAX8 transcriptional activity inhibition; inhibition, % at 12.6 µM; RMG-I TPO-luciferase reporter, SteadyGlo, 24 h; AID 652154; actives 1.2% (n = 360,000);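 active means mean replicate inhibition at least 60% with every replicate also reaching 60%; inconclusive means only one of the two criteria is met; inactive means mean below 60% and not all replicates reaching 60%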;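 further: luciferase light reporting Pax8 driven TPO promoter activity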
Shn3 inh set2: reduces Shn3 3'UTR luciferase signal in osteoblasts. Clone20 osteoblast Shn3 3'UTR firefly luciferase, 24 h. actives 0.52% (n = 360,000). inhibition, % at 12.5 µM;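 active means mean inhibition of at least 75% with every replicate also reaching 75%; inconclusive means mean inhibition at least 75% but some replicate below; inactive means mean inhibition below 75%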
A number is an active result; 0 = inactive; ? = inconclusive; - = no result given. Sampled rows, rich in hits. Any-hit rate of the full collection: about 2.1%.

SMILES	aSyn UTR inh	TRPM1 prom inh	LMP1 NFkB inh	PAX8 reporter	Shn3 inh set2
Nc1ncn([C@@H]2O[C@H](CO)[C@@H](O)[C@H]2O)c(=O)n1	0	79.4	0	0	0
O=C1c2ccccc2C(=O)N1CC1c2ccccc2CCN1C(=O)C1CCCCC1 (stereo not drawn)	0	0	0	-	0
C[C@@H]1CCCCO[C@H](CN(C)S(=O)(=O)c2ccc(Cl)cc2)[C@H](C)CN([C@@H](C)CO)C(=O)c2cc(NC(=O)NC3CCCCC3)ccc2O1	-	-	-	63.0	-
COc1ccc(C(=O)OCC(=O)Nc2ncc([N+](=O)[O-])s2)cc1OC	-	0	0	0	86
Cc1ccc(C(=O)Nc2ccc3c(c2)OCCO3)cc1	89.0	0	43.4	0	0
COc1ccc(-c2oc3cc(O)c(OC)c(O)c3c(=O)c2OC)cc1O	-	0	0	62.7	0
CC1(NC(=O)CC(c2ccccc2)(c2ccccc2)c2ccccc2)CCN(CCCc2ccccc2)C1=O (stereo not drawn)	-	0	0	66	0
C[C@@H]1CCCCO[C@H](CN(C)Cc2ccc(Cl)c(Cl)c2)[C@@H](C)CN([C@@H](C)CO)C(=O)c2cc(NC(=O)NC3CCCCC3)ccc2O1	-	-	-	70	-
CCc1ccc2c(c1)/C(=C/C(=O)c1cccs1)C(=O)N2	0	70	0	-	0
C=CCNC(=O)c1ccc(C2SCC(=O)N2Cc2ccccc2)cc1 (stereo not drawn)	0	0	0	0	0
O=C(N/N=C/c1ccc(F)cc1)c1cc(-c2ccccn2)nc2ccccc12	-	0	0	0	0
CC(C)Oc1ccc(/C=N/NC(=O)c2ccc(N(Cc3ccccc3)S(C)(=O)=O)cc2)cc1	0	0	0	0	0
CCOC(=O)c1c(C)[nH]c(C(=O)NCC(c2ccco2)N2CCCCC2)c1C (stereo not drawn)	-	0	0	0	0
CN1/C(=C/c2cccc[n+]2C)Sc2ccccc21	0	0	0	0	0
O=C(O)/C=C/c1ccc2ccccc2n1	0	0	76.1	-	0
COc1ccc(-c2nc(CN3CCC(C(=O)N4CCOCC4)CC3)c(C)o2)cc1OC	0	0	0	0	0
C[C@@H]1CCCCO[C@@H](CN(C)S(=O)(=O)c2cccs2)[C@H](C)CN([C@@H](C)CO)C(=O)c2cc(NC(=O)Nc3ccc(C(F)(F)F)cc3)ccc2O1	-	-	-	65	-
C[C@H]1CCCCO[C@H](CN(C)C(=O)Nc2ccc(C(F)(F)F)cc2)[C@@H](C)CN([C@@H](C)CO)C(=O)c2cc(NS(=O)(=O)c3cccs3)ccc2O1	-	-	-	79	-
CN(C)S(=O)(=O)c1cccc(NC(=S)N/N=C/c2cc(Br)ccc2O)c1	69	67	49	?	91
O=C(CNc1ccccc1)N/N=C/c1c(O)ccc2ccccc12	69	0	0	0	91
O=C(Nc1ncccc1O)c1ccc(Cl)c(S(=O)(=O)N2CCCCC2)c1	0	0	0	0	0
O=C(C[C@H]1C[C@@H]2c3cc(NS(=O)(=O)c4ccc(F)cc4)ccc3O[C@@H]2[C@H](CO)O1)NCc1ccc(Oc2ccccc2)cc1	-	-	-	0	-
COc1ccccc1/C=C1/SC(=S)N(C(C)C(=O)NC2C=CS(=O)(=O)C2)C1=O (stereo not drawn)	0	0	0	0	0
C=CCC[C@@H](Cc1ccc(F)cc1)C(=O)OC[C@H](Cc1c[nH]c2ccccc12)NC(=O)[C@@H](CC=C)CC(=O)N[C@H](CO)Cc1ccccc1	-	0	0	0	0
CC(C)C(NC(=O)CSc1ccc(Cl)cc1)C(C)C	0	0	0	-	0
SMILES	aSyn UTR inh	TRPM1 prom inh	LMP1 NFkB inh	PAX8 reporter	Shn3 inh set2
COc1ccc(S(=O)(=O)NCCSC(C)(C)C)cc1	0	0	0	0	0
CCOc1ccc(-n2c(SCC(=O)c3c(N)n(C)c(=O)n(C)c3=O)nnc2-c2cccnc2)cc1	0	0	0	81.1	0
CCOc1ccc2c(CC)cc(=O)oc2c1OCC	0	0	0	102	0
COc1ccc(C(=O)NOCc2ccccc2)cc1	0	0	48.1	0	0
CCOc1ccc(Br)cc1C1=CC(=O)C[C@H](c2ccc(OC)cc2)C1	-	0	0	0	94
Cc1cc(=O)oc2cc(OCC(=O)OCC(=O)NC(=O)NC(C)C)ccc12	-	0	0	0	0
O=C(N1CCOCC1)N1[C@H](COCc2ccccc2)C=CS1(=O)=O	-	-	-	0	0
C[C@@H]1CN([C@@H](C)CO)C(=O)c2ccccc2-c2ccccc2CO[C@@H]1CN(C)Cc1ccc2c(c1)OCCN2C	-	-	-	90.0	-
C=CCn1cc(/C=C/c2cc[n+](C)cc2)c2ccccc21	0	0	0	93	0
Cc1ccc(Nc2nc3ccccc3s2)cc1	0	0	0	0	0
O=C(N/N=C/c1cccnc1)c1cc(-c2cccs2)nc2ccccc12	0	0	57.7	0	0
COC(=O)c1cc(C)nc2c1C(=O)C(=O)C=C2N1CCOCC1	0	84	0	106	99
Cc1nc(Sc2nnnn2C)c2c3c(sc2n1)CCC3	-	86.9	48.4	-	0
Cn1c(=O)c(C(=O)CCl)c(N)n(CC2CC2)c1=O	-	0	0	-	0
C[C@@H]1CN([C@H](C)CO)C(=O)c2cc(NC(=O)Nc3ccc(C(F)(F)F)cc3)ccc2O[C@@H](C)CCCCO[C@H]1CN(C)C(=O)Nc1ccc(C(F)(F)F)cc1	-	-	-	95.6	-
C[C@@H]1CN([C@@H](C)CO)C(=O)c2ccccc2-c2ccccc2CO[C@@H]1CN(C)Cc1ccc(Cl)c(Cl)c1	-	-	-	71.0	-
CCOC(=O)Cc1c(C)nc2cc(-c3ccc(C(C)(C)C)cc3)[nH]n2c1=O	0	0	0	-	0
O=C(C[C@H]1CC[C@@H]2[C@H](COC[C@@H](O)CN2Cc2ccc(Oc3ccccc3)cc2)O1)N1CCc2ccccc2C1	-	-	-	0	-
CC(C)(C)NC(=O)C(OC(=O)c1cccs1)c1ccccc1 (stereo not drawn)	0	0	0	0	0
OC[C@@H]1[C@H](c2ccc(C3=CCCC3)cc2)[C@H]2CN(Cc3cccnc3)CCCCN12	-	-	-	0	-
COc1ccc2cc(/C=N/NC(=O)c3c(Cl)cnn3C)c(Cl)nc2c1	0	0	0	0	0
Nc1ccccc1C#Cc1ccc([N+](=O)[O-])cc1	0	0	0	0	0
